An excerpt weighted towards active compounds, which were near 5.2% of everything screened.
TrxR1 inh – inhibitors of rat thioredoxin reductase 1. Potency, µM (highest dose often 114 µM), without a hit: at the highest dose activity change, negative = inhibition, hits mostly inhibitors. O89049. recombinant rTrxR1, NADPH fluorescence consumption, selenite substrate. actives 1% (n = 390,000); further: nearly all actives have a fitted effect of over 65% in size
Target sequence (O89049 whole entry, looked up): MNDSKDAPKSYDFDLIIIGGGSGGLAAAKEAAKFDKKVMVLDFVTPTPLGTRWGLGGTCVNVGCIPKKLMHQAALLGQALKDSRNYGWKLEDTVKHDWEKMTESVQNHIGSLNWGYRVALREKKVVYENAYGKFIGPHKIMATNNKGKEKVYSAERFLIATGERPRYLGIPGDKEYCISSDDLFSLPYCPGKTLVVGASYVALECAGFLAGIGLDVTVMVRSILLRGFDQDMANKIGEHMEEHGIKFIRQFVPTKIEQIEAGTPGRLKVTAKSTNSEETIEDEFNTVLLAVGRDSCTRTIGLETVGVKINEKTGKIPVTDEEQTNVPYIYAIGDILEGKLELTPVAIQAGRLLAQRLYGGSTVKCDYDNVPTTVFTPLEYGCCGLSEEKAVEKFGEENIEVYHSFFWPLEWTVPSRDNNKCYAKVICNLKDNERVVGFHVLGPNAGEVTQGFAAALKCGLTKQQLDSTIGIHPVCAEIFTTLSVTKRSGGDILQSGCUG
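Rat TrxR1 (90 nM in the dispensed reagent) was pre-reduced with 400 uM NADPH for 5 min at room temperature, then incubated with compound for 15 min. After 400 uM selenite was added, NADPH fluorescence (Ex 340/Em 450 nm) was followed for 8 min.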
mIDH1 inhibitor – human IDH1 R132H inhibition. O75874. actives 0.093% (n = 390,000). Potency, µM (titrated, usually from 76.6 µM), for inactives: top-dose activity change, negative = inhibition, most hits filed as inhibitors. IDH1-R132H enzyme, NADPH consumption, diaphorase/resazurin fluorescence. AID 602179; further: nearly all actives have a fitted effect of over 65% in size
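IDH1-R132H (0.5 ug/mL dispensed) in pH 7.5 Tris buffer was preincubated 30 min with compound, then given a substrate mix of 0.016 mM NADPH and 2 mM alpha-KG for 80 min at room temperature; remaining NADPH was read by diaphorase/resazurin fluorescence.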
Sfp inh – Sfp phosphopantetheinyl transferase inhibition; Q9F4F7; Biochemical Sfp PPTase activity, qHTS; Potency, µM, without a hit: largest response in the series, negative = inhibition, hits mostly inhibitors; actives 3.5% (n = 310,000); AID 1490;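 further: the enzyme is Sfp with the accession as filed and its product quenches rhodamine fluorescence; 0% = enzyme reaction without inhibitor and -100% = no enzyme wells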
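Fluorescence-quenching assay with 15 nM Sfp, 5 uM rhodamine-CoA and 12.5 uM BHQ-2-labelled ybbR peptide in pH 7.6 Hepes/MgCl2 buffer. Enzyme was pre-incubated with compound for 15 min at room temperature. Rate was taken from the 30-min fluorescence change (525/598 nm).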
VDR inh – blocks the human vitamin D receptor; Potency, µM, for inactives: max response, negative = inhibition, usual class: inhibitors; actives 0.93% (n = 400,000); VDR-SRC2-3 peptide fluorescence polarization, 2 h
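Fluorescence polarization assay measuring small-molecule disruption of VDR binding to the coregulator peptide SRC2-3. Compounds were pin-transferred (23 nl) into the reagent mix and incubated 2 h at room temperature before reading.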
TrxR1 substrate – is turned over as a substrate by rat TrxR1. O89049. purified TrxR1 substrate turnover, NADPH consumption readout. Potency, µM (top dose mostly 114 µM), without a hit: top-dose activity change, negative = substrate turnover. actives 0.01% (n = 390,000). AID 588456; further: nearly all actives have a fitted effect of over 50% in size
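Rat TrxR1, dispensed at 90 nM, was prereduced with 400 uM NADPH (final) for 5 min at ~22 deg C, then incubated with compound 15 min before 400 uM selenite. A first-read NADPH fluorescence drop versus no-compound background flagged substrates.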
PLK1 PBD inh – inhibitors of human PLK1 polo-box domain binding; P53350; Plk1 PBD binding of FITC phosphopeptide, fluorescence polarization; Potency, µM, without a hit: max response, negative = inhibition, usual class: inhibitors; actives 2.8% (n = 360,000); AID 720504; further: series mostly up to about 57 µM; nearly all actives have a fitted effect of over 65% in size
Active calls of the source: *; ? = inconclusive; . = not tested or not shown; [ ] = remark or other dose. The call rests on the fitted dose curve; in most records, active means well fitted curve in the direction sought with a large enough effect; inconclusive means small, poorly fitted or top-dose-only effect, or another doubt; inactive means no such curve, though single readings can be large; an effect the other way counts as inactive or inconclusive. Unless noted, on the % scale 0 is the no-effect control and ±100 the full control effect; potency means the concentration at half of the fitted maximal effect.

SMILES	TrxR1 inh	mIDH1 inhibitor	Sfp inh	VDR inh	TrxR1 substrate	PLK1 PBD inh
O=C(Nc1ccccc1N1CCCC1)c1cccc(-c2cc3ccccc3oc2=O)c1	3.5%	7.1%	4.6%	-11.2%	-5.4%	-16.8%
CCOc1cccc(=O)c2c(C)n(-c3ccc(C(=O)O)cc3)c(C)c12	-17.4%[57.1 µM]	-5.6%	28.2µM*	-22.4%	1.3%[57.1 µM]	-21.0%
COc1ccc(CC(=O)N/N=C/c2ccc(-c3cccc(C(=O)O)c3)o2)cc1OC	-19.2%	-15.4%	14.1µM*	-10.8%	-9.1%	-14.4%
CC(C)=C(NC(=O)c1ccccc1Cl)C(=O)NCCc1nc2ccccc2[nH]1	.	1.4%	.	.	.	2.2%
OCCCNCc1ccc(Cl)cc1Cl	24.2%[57.1 µM]	4.3%	8.5%	8.5%	10.8%	29.9µM*
COc1ccc(C)cc1Nc1nc(C)nc2sc(C)cc12	14.8%	-1.1%	-6.4%	?	-5.9%	29.9µM*
c1ccc(-c2nnnn2-c2ccccc2)cc1	6.1%	-8.1%	1.7%	-27.3%	-2.7%	-7.5%
COc1cc(OC)c2c(C)c(CC(=O)N3CCCCC3)c(=O)oc2c1	?	-11.9%	.	6.5%	343.5%	.
Cc1ccccc1N=Nc1ccc(O)c2ncccc12	-10.4%	9.0%	3.4%	-0.9%	-9.6%	-6.9%
Cc1ccc(/C=c2/sc3n(c2=O)CCCN=3)o1	?	-0.4%	20µM*	-12.7%	-11.9%	1.7%
O=C(NC(=S)Nc1cccc2ncccc12)c1ccccc1	?	5.7%	20µM*	-7.2%	-0.5%	-28.4%
Cc1ccc(-c2nnc(N3CCN(C(=O)c4ccco4)CC3)c3ccccc23)cc1	56.2µM*	-1.0%	-4.7%	-5.2%	-4.6%	-13.6%
O=C(CSc1nnc(-c2ccccc2)o1)Nc1ccccc1F	17.6%[57.1 µM]	2.2%	-9.5%	?	16.6%[57.1 µM]	21.2µM*
O=C(CSc1nnc(CN2CCOCC2)n1-c1ccccc1)N1CCc2ccccc21	9.8%[57.1 µM]	2.3%	10.6%	5.8%	9.9%[57.1 µM]	-1.3%
Cc1sc2ncnc(SCC(=O)N3CCCC3)c2c1C	-8.2%	4.7%	3.8%	9.2%	-0.2%	-5.1%
COc1cc(C=O)ccc1Oc1nc(Nc2ccc(F)cc2F)nc(N2CCOCC2)n1	26.9%[57.1 µM]	-8.4%	7.5%	-23.9%	3.8%[57.1 µM]	21.2µM*
CCCC(=O)N1CCN(c2ccc(NC(=O)c3cccs3)cc2)CC1	1.5%[57.1 µM]	1.0%	-9.2%	-16.6%	-11.3%	23.8µM*
COc1cc([N+](=O)[O-])ccc1NC(=S)NC(=O)CC(C)(C)C	1.4%	2.7%	23.0%	-2.3%	-1.5%	26.7µM*
COc1ccc(C(=O)CSc2nnc(-c3ccco3)n2CC2CCCO2)cc1 (stereo not drawn)	?	8.2%	44.7µM*	-6.9%	-5.7%	-14.3%
C[C@@H]1C[C@](C)(C(=O)c2ccc3c(c2)OCO3)C=C1c1ccc2c(c1)OCO2	.	.	-4.4%	0.8%	.	.
CCOc1cc(/C=C(\C#N)C(=O)Nc2ccccn2)ccc1O	25.1µM*	3.7%	6.4%	-14.1%	-1.0%	-6.2%
COc1cccc(Cn2c(=O)c(CCc3ccccc3)nc3cnc(N4CCNCC4)nc32)c1	.	.	79.4µM*	?	.	.
COc1ccc(-n2cnnc2SCC(=O)Nc2cc(C(C)(C)C)nn2-c2ccccc2)cc1	-3.1%[57.1 µM]	-1.8%	16.7%	2.9%	-10.8%	-1.9%
Cn1cc(Cl)c(C(=O)NNC(=S)NCc2ccco2)n1	1.5%	-2.6%	56.2µM*	?	-1.3%	26.7µM*
COc1ccc(-c2nnc(SCC(=O)Nc3c(C)cccc3C)nc2-c2ccc(OC)cc2)cc1	-14.1%	1.9%	.	-13.4%	-10.0%	.
O=C(CN1C(=O)CSc2ccc(S(=O)(=O)N3CCCCC3)cc21)NCc1cccnc1	8.2%	-14.0%	-10.5%	15.9%	3.4%	2.0%
NC(=O)CSc1nnnn1-c1cccc(Cl)c1	-13.2%	1.5%	12.0%	-15.2%	1.4%	5.0%
Cc1c(NC(=O)c2ccc(OC(C)C)cc2)cccc1-c1nc2ncccc2o1	12.2%	-14.6%	.	-7.8%	7.4%	.
CC(=O)Oc1ccc(N2C(=O)CCC2=O)cc1	7.1%[11.4 µM]	0.5%	8.2%	-23.1%	7.0%[57.1 µM]	-7.7%
COCCN(CCOC)c1nc(C)nc2c1nc(-c1ccccc1)n2CC1CCN(C)CC1	.	.	22.5%	.	.	.

Screens as filed in PubChem BioAssay.
